Bioassay records: PubChem, National Center for Advancing Translational Sciences (NCATS)
This is a sample that favours compounds with a hit; in the whole collection about 3.9% have one here.
Eya2 inh: qHTS Assay for Inhibitors of the Phosphatase Activity of Eya2 | AID 488837, 2010 | Protein phosphatase EYA2 (Homo sapiens), O00167 | 0.006% of 330,000 active | recombinant Eya2, OMFP fluorescence dephosphorylation (OMFP is methylfluorescein phosphate) | Potency, µM (top dose mostly 76.9 µM), for the others: top-dose activity, negative = inhibition, usual class: inhibitors; further: potency means the concentration at half of the fitted maximal effect; on the % scale 0 is the no-effect control and ±100 the full control effect
Target sequence (O00167 whole entry, looked up): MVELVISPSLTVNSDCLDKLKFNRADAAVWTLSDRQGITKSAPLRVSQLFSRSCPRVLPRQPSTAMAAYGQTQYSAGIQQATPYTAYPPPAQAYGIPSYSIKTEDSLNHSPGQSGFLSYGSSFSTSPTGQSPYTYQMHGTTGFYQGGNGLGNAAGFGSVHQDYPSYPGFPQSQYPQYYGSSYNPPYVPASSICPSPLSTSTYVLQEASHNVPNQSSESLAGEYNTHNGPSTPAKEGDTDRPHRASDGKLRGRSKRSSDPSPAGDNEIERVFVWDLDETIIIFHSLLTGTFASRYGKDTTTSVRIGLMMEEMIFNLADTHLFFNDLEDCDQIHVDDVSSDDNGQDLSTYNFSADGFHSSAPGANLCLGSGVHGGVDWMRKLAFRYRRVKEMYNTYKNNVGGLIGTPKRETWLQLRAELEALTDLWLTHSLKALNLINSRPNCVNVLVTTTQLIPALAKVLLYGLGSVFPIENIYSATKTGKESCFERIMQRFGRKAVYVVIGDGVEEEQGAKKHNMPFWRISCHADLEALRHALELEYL
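Eya2 protein (added as 0.2 uM solution) was preincubated with compound for 10 min at ambient temperature in 50 mM HEPES pH 7.5, 50 mM NaCl, 5 uM MgCl2, 0.05% BSA, 1 mM DTT. OMFP (added at 50 uM) then reacted 10 min; fluorescence read at 485/525 nm.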
D1 agonist: Allosteric Agonists of the Human D1 Dopamine Receptor: qHTS; D(1A) dopamine receptor (Homo sapiens), P21728; HEK293 T-REx D1 cells, calcium flux, agonist mode; activation, % at 2 µM; 1% of 360,000 active; in the data active means activation above about 30%; further: 0% is about no effect
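Inducible HEK293 T-REx D1 cells, force-coupled to calcium signalling, were plated at 4000 cells/well with tetracycline and held overnight at 30 C. After no-wash calcium dye loading, compound-evoked calcium rise over 180 s flagged agonists.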
GALK inhibitor: qHTS Assay for Inhibitors of Human Galactokinase (GALK). P51570. Purified GALK, Kinase-Glo residual ATP luminescence. Potency, µM (series often up to 57.5 µM), for the others: at the highest dose activity change, negative = inhibition, hits mostly inhibitors. 0.007% of 270,000 active. AID 1868, 2009; further: potency means the concentration at half of the fitted maximal effect; on the % scale 0 is the no-effect control and ±100 the full control effect
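ATP-depletion format; final 35 uM ATP, 100 uM D-galactose, 5 nM enzyme; pH 8.0 HEPES/Mg2+ buffer; 60 min RT; luminescence read 10 min after detection reagent.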
D1 PAM: Potentiators of Human D1 Dopamine Receptor: qHTS. potentiation, % at 10 µM. D(1A) dopamine receptor (Homo sapiens), P21728. HEK293 TREx D1 cells, calcium flux, dopamine EC20 potentiation. 0.036% of 360,000 active; in the data active means potentiation above about 30%; further: 0% is about no effect
USP2a inh: qHTS Assay for Inhibitors of Ubiquitin-specific Protease USP2a Using CHOP2 as the Reporter; Ubiquitin carboxyl-terminal hydrolase 2 (Homo sapiens), O75604; 0.01% of 330,000 active; Potency, µM (highest dose often 38.3 µM), inactives show at the highest dose activity change, negative = inhibition, most hits filed as inhibitors; USP2 core, Ub-CHOP2 coupled fluorogenic reporter, 485/531;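 further: potency means the concentration at half of the fitted maximal effect; plate controls were DMSO wells for no effect and full inhibition by NEM control for full effect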
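USP2 core (10nM final) preincubated 30min RT with compound in 20mM Tris-HCl pH 8.0, 2mM CaCl2, 2mM beta-mercaptoethanol, 0.05% CHAPS; 25nM Ub-CHOP2 plus 25nM reporter substrate added, fluorescence (Ex485/Em531) read after 60min.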
D1 antag: Antagonist of Human D 1 Dopamine Receptor: qHTS. activity change, negative = inhibition, % at 10 µM. AID 504652, 2011. 3.2% of 360,000 active. D(1A) dopamine receptor (Homo sapiens), P21728. HEK293 TREx D1 cells, calcium flux, dopamine EC80; active compounds read low; in the data active means activity change below about -30%; further: on the % scale 0 is the no-effect control and ±100 the full control effect
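Tetracycline-induced HEK293 Trex D1 cells, force-coupled to calcium, dye-loaded; compounds added and read 180 s, then EC80 dopamine added and calcium flux tracked kinetically another 180 s.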
The depositor's hits bear a star; u = inconclusive; x = no result given. Unless noted, the call rests on the fitted dose curve; in most records, active means well fitted inhibition curve with a large enough effect; inconclusive means small, poorly fitted or top-dose-only effect, or effect the other way; inactive means flat fitted curve, though single readings scatter.

SMILES | Eya2 inh | D1 agonist | GALK inhibitor | D1 PAM | USP2a inh | D1 antag
CCN(CC)CCNCC(=O)Nc1ccc(Cl)cc1C(=O)c1ccccc1 | -12% | 1 | 0% | -4 | 2% | -38*
COc1ccc(NC(=O)c2cccn(Cc3ccc(Cl)cc3)c2=O)c(OC)c1 | x | 2 | x | 0 | x | -40*
CN(C[C@H](Cc1ccccc1)N(C[C@H](c1ccccc1)N(CCc1ccccc1)N=O)N=O)N=O | u | 1 | 2% | -2 | -1% | 7
CN1CC[C@@]23CCCC[C@@H]2[C@@H]1Cc1ccc(O)cc13 | -4% | 7 | -3% | -3 | 8% | -32*
CC(C)CC(NP(=O)(O)O[C@@H]1O[C@@H](C)[C@H](O)[C@@H](O)[C@H]1O)C(=O)NC(Cc1c[nH]c2ccccc12)C(=O)O (some centres not stated) | 4% | x | x | x | x | x
O=C(CCCN1CCC(n2c(=O)[nH]c3ccccc32)CC1)c1ccc(F)cc1 | 21% | 0 | x | -6 | 2% | -44*
Cc1ccccc1-n1c(O)c(/C=C2/C(c3ccccc3)=Nc3ccccc32)c(=O)[nH]c1=O | -2% | 14 | -6% | -5 | 0% | -50*
CCCC1=Nc2cc(C(=O)NC3CCC(C)CC3)ccc2Sc2ccccc21 (configuration not stated) | x | 3 | x | -1 | x | 14
COc1cc2c(cc1O)C[C@H]1c3c(cc(O)c(OC)c3-2)CCN1C | 9% | x | x | x | 0% | x
C[C@]12Cc3cn4c(nc3C=C1CCC1C2CC[C@@]2(C)[C@H]1CC[C@@]2(O)C#N)nc1ccccc14 (some centres not stated) | 3% | x | x | x | x | x
COc1cc(/C=C/c2nc3ccccc3c(=O)n2-c2ccccc2O)ccc1O | 0% | 49* | 6% | -5 | 1% | 4
CCSc1nnc(NC(=O)c2cccn(Cc3ccc(Cl)cc3)c2=O)s1 | x | 0 | x | -1 | x | -35*
CCCc1ccc(OCC(=O)Nc2ccc(Cl)cc2C(=O)c2ccccc2)cc1 | x | 2 | x | 5 | x | -4
Cc1cccc(N=Cc2c(O)n(-c3ccccc3C)c(=O)[nH]c2=O)c1 | -11% | 1 | 2% | -7 | 3% | -1
COc1ccc(CCNCc2ccc(Br)cc2)cc1OC | -11% | 43* | 4% | -9 | -3% | -11
O=C1NC(=O)C(=C/C=C/c2coc3ccc(Br)cc3c2=O)C(=O)N1 | 7% | 83* | x | -2 | 7% | 1
CCCS(=O)(=O)N1CCCC(C(=O)N2CCC3(CC2)OCCO3)C1 (configuration not stated) | 0% | 1 | 0% | -3 | 2% | -3
NC(N)=NOCCC(N)C(=O)O (configuration not stated) | -4% | x | x | x | x | x
CC1=NN(c2ccccc2)C(=O)C1/C=C1/C(=O)NC(=O)N(c2cc(C)cc(C)c2)C1=O (configuration not stated) | -1% | 5 | -3% | -1 | 2% | -37*
CN1[C@@H]2CC[C@H]1CC(OC1c3ccccc3CCc3ccccc31)C2 (some centres not stated) | -4% | 44* | x | 3 | 0% | -43*
O=C1NC(=O)N(c2ccc3c(c2)OCO3)C(=O)/C1=C\c1ccc(N2CCCCC2)o1 | -7% | 50* | 1% | -2 | 2% | 0
Cc1cccc2sc(NC(=O)c3cccn(Cc4ccccc4)c3=O)nc12 | x | 4 | x | 2 | x | x
CN(C)C(=O)Oc1ccc(OCc2nc3ccccc3[nH]2)cc1 | -1% | 16 | 11% | -8 | 3% | -48*
COc1ccc(CCNCc2ccncc2)cc1OC | 6% | 2 | 0% | -2 | -2% | -22
Cc1ccccc1CN1C(=O)CN=C(c2ccccc2)c2cc(Cl)ccc21 | x | 5 | x | 0 | x | 0
c1cncc(CNC2=NCCCCC2)c1 | -14% | 3 | 1% | -1 | 0% | -47*
CN1CCN(Cc2c(F)cccc2Cl)CC1 | -7% | 5 | -3% | -6 | -16% | -11
CS(=O)(=O)N1CCCC(C(=O)N2CCC3(CC2)OCCO3)C1 (configuration not stated) | -5% | 1 | x | -1 | 1% | -34*
